From PubChem BioAssay (NCATS) come the findings set out here.

Assay [1] can be described thus: Cytometric Cell-Based qHTS for Inhibitors of the mTORC1 Signaling Pathway in MEF (Tsc2-/-, p53-/-) Cells (AID 2660).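 Further: Tsc2 and p53 null MEFs carrying empty vector with compound for 24 h; percent of cells above a phospho-rpS6 to PI ratio cutoff in each well; series mostly up to about 38 µM.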 A digest of the protocol:
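Percent of cells positive for normalized phospho-S6 staining is reported, with the cutoff set from rapamycin (7.5 nM) versus DMSO wells. Tsc2-/-, p53-/- MEFs received compound for 24 hrs.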
On the technique in general: In qHTS, concentration-response curves come from the screen itself.

Assay [2] is described as follows: High Content Imaging Cell-Based qHTS for Inhibitors of the mTORC1 Signaling Pathway in MEF (Tsc2-/-, p53-/-) Cells (AID 2666).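 Further: percent of cells scored positive for phospho-rpS6 Ser235/236 immunostaining by imaging.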 A digest of the protocol: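 Inhibition of rpS6 phosphorylation is measured by immunofluorescence imaging in empty-vector Tsc2-/-, p53-/- mouse embryonic fibroblasts after 24 hrs compound exposure at 37 degree Celsius. Results are reported as % positive cells per well.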

The nature of assay [3]: High Content Imaging Cell-Based qHTS for Inhibitors of the mTORC1 Signaling Pathway in MEF Cells (AID 2667).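 Further: Tsc2-/- p53-/- MEFs stably re-expressing wild-type Tsc2 exposed 24 h; series mostly up to about 38 µM.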 A digest of the protocol: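 Fixed-cell imaging of phospho-S6 (Ser235/236, Alexa-488) after 24 hrs of compound treatment at 37 degree Celsius. Signal was normalized to Hoechst, and thresholds from the highest and lowest wells split cells into % active versus % non-active.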

A short description of assay [4]: Cytometry Cell-Based qHTS for Inhibitors of the mTORC1 Signaling Pathway in MEF cells (AID 2668).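 Further: Tsc2-/- p53-/- mouse embryonic fibroblasts stably re-expressing wild-type Tsc2; percent cells positive for phospho-rpS6 Ser235/236 relative to propidium iodide stain; series mostly up to about 38 µM.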 A digest of the protocol:
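Phospho-rpS6 (Ser235/236) immunofluorescence over PI signal, scored as % positive cells using thresholds from 7.5 nM rapamycin and DMSO wells, after 24 h compound exposure of WT-Tsc2-rescued Tsc2-/-, p53-/- MEFs. PI cell count recorded for viability.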

Assay [5] is described as follows: Validation screen for small molecules that induce DNA re-replication in MCF 10A normal breast cells (AID 463097). Further: nearly all actives have a fitted effect of over 60% in size. The method, boiled down:
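Read-out is Hoechst total nuclear intensity by fluorescence scanning imager, flagging increased high-DNA-content nuclei. Compounds were incubated with MCF 10A cells for 48 hr (37 C, 5% CO2) before 40 min staining.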

Assay [6] addresses Ubiquitin carboxyl-terminal hydrolase 2 (Homo sapiens) (UniProt O75604). In words: qHTS Validation Assay for Inhibitors of Ubiquitin-specific Protease USP2a Using CHOP2 as the Reporter (AID 463106). Further: potency means the concentration at half of the fitted maximal effect. The method, boiled down:
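Inhibition is expressed relative to NEM as the full-inhibition control, with concentration-response curves classed by fit quality, magnitude and activity. Enzyme (USP2 core, 10nM) meets 25nM Ub-CHOP2 after compound preincubation; readings are taken at 60min.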

The target in assay [7] is DNA polymerase III PolC-type (Bacillus subtilis (strain 168)) (UniProt P13267). Description: qHTS Validation Assay for the Inhibitors of DNA Replication in Gram-Positive Bacteria (AID 485295). Further: potency means the concentration at half of the fitted maximal effect. A digest of the protocol: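 Double-stranded DNA product detected by PicoGreen fluorescence after EDTA quench. Compound incubated with B. subtilis holoenzyme (PolC, beta subunit, SSB, primase) before substrate addition; primed replication of M13Gori with dNTPs and NTPs at room temperature; DMSO defines 0% inhibition.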
DNA polymerase III PolC-type (Bacillus subtilis (strain 168)), sequence (P13267 whole entry, looked up): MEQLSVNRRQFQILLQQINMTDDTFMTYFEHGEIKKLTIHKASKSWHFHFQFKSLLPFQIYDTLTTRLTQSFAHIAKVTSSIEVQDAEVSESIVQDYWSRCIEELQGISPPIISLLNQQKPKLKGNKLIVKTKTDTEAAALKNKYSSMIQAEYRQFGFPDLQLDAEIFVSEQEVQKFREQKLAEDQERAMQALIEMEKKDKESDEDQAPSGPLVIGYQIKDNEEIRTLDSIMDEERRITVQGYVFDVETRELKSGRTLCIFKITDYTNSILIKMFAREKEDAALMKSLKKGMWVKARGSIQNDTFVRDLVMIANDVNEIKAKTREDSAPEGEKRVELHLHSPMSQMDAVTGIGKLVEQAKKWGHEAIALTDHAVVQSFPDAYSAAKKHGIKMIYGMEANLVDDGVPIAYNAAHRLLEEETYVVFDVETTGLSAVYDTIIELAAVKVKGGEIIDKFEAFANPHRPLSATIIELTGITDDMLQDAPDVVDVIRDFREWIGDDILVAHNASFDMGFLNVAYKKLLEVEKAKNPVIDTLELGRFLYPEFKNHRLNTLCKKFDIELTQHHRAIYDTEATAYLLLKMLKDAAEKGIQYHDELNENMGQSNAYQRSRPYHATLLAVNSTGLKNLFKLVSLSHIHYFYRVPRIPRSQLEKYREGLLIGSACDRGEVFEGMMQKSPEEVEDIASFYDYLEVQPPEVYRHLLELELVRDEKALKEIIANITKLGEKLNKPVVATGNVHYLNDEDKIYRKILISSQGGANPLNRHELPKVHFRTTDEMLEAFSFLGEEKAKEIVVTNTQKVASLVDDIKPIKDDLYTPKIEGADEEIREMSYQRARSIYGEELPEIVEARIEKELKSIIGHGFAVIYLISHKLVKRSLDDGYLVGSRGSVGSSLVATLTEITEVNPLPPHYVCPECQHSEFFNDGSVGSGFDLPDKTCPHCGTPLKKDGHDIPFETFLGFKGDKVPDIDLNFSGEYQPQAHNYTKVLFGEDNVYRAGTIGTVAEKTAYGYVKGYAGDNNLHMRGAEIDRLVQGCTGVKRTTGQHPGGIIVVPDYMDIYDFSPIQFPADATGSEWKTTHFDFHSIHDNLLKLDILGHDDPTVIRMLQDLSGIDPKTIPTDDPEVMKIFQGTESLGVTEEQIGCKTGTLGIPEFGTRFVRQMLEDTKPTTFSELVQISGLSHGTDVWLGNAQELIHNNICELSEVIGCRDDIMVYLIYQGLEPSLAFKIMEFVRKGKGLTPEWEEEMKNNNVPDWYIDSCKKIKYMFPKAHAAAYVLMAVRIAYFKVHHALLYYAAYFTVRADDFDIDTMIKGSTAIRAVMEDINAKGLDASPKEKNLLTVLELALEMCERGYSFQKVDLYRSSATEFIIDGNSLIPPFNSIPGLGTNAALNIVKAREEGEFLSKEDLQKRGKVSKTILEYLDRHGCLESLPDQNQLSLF

The target in assay [8] is Tumor susceptibility gene 101 protein (Homo sapiens) (UniProt Q99816). Description: qHTS Validation Assay for Iinhibitors of HIV-1 Budding by Blocking the Interaction of PTAP/TSG101 (AID 485342; calls by dose curve). A digest of the protocol:
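Fluorescence polarization of 50 nM FITC-PTAP peptide bound to 10 uM Tsg101 binding domain was read after 20 min room-temperature incubation with compounds, in 10 mM HEPES pH 7.5, 0.15 M NaCl, 0.01% Tween 20.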

Assay [9] is described as follows: qHTS Validation Assay to Find Inhibitors of Chronic Active B-Cell Receptor Signaling (AID 485345; active means well fitted curve in the direction sought with a large enough effect in the main read-out, with a control signal flat, not every such curve was filed as active). A digest of the protocol: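 TMD8 ABC-DLBCL cells with dox-inducible green luciferase–IκBα fusion and red native luciferase; compounds 46 uM–3 nM, 4 h at 37C with doxycycline in 0.5% FBS IMDM. Green/red ratio normalized to basal and 10 uM MG-132.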
Assay [10] deals with Beta-2 adrenergic receptor (Homo sapiens) (UniProt P07550). In words: qHTS validation assay of beta-arrestin-biased ligands of beta2-adrenergic receptor (AID 485366). The method, boiled down: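 Screening used a titration range of up to 46 microM in a beta-arrestin recruitment Tango luciferase assay. Cells in 1% FBS medium were treated 18 hr at 37 degrees C, and luminescence was normalized to %Activity.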
Beta-2 adrenergic receptor (Homo sapiens), sequence (P07550 whole entry, looked up): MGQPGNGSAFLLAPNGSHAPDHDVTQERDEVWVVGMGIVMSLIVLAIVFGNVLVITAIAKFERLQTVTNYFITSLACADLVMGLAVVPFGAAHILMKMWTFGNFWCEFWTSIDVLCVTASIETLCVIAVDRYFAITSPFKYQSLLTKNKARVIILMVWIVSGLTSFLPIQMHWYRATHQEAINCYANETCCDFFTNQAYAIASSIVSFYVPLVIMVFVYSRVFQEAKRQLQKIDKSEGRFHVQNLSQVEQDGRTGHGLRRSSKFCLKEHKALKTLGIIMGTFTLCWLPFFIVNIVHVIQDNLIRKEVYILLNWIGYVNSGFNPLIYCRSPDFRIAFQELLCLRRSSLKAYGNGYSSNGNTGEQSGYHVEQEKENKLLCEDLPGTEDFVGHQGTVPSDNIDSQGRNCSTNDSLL

In assay [11] the target is Thioredoxin reductase 1, cytoplasmic (Rattus norvegicus) (UniProt O89049). Description: qHTS Assay for Inhibitors of Mammalian Selenoprotein Thioredoxin Reductase 1 (TrxR1) (AID 488773).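 Further: drop in NADPH fluorescence over an 8 min run after selenite addition; series mostly up to about 57 µM; nearly all actives have a fitted effect of over 40% in size.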 The note with it: Potency: inhibition. The method, boiled down:
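Inhibition is scored from the loss of NADPH fluorescence between first and last reads of an 8-min kinetic run. Selenite (400 uM) was the substrate, added after 15 min compound preincubation at room temperature.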

The target in assay [12] is Flap endonuclease 1 (Homo sapiens) (UniProt P39748). Description: qHTS Validation Assay for the Inhibitors of Human Flap endonuclease 1 (FEN1) (AID 488816). Further: potency means the concentration at half of the fitted maximal effect. The method, boiled down: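 Steps: add FEN1 (10 nM reagent) or buffer only; pin compounds; hold 15 min at room temperature; start with substrate, 50 nM final; read at 0 and 15 min; correct, normalize and fit a four-parameter Hill curve.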
Flap endonuclease 1 (Homo sapiens), sequence (P39748 whole entry, looked up): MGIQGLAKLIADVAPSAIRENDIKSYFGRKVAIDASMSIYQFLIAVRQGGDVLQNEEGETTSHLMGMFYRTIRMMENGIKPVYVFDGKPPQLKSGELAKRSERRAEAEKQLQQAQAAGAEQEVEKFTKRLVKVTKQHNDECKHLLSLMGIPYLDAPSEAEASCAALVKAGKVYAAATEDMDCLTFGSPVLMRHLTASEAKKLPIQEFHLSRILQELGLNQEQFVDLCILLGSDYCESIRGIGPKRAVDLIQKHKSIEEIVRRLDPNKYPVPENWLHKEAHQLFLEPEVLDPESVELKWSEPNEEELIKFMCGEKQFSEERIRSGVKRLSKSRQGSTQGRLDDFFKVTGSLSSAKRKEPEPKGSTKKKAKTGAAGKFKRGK

The target of assay [13] is M-phase phosphoprotein 8 (Homo sapiens) (UniProt Q99549). In words: qHTS Validation Assay for Inhibitors for MPP8 Chromodomain Interactions with Methylated Histone Tails (AID 488949). Further: nearly all actives have a fitted effect of over 55% in size. Further: potency means the concentration at half of the fitted maximal effect. A digest of the protocol: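 AlphaScreen proximity signal from streptavidin donor and Ni-chelate acceptor beads (10 ug/mL each) reported binding of MPP8 to trimethyl-K9 H3(1-18) peptide, both at 50 nM. The complex formed 30 min before a 30 min compound exposure at room temperature, in PBS pH 7.4.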
M-phase phosphoprotein 8 (Homo sapiens), sequence (Q99549 whole entry, looked up): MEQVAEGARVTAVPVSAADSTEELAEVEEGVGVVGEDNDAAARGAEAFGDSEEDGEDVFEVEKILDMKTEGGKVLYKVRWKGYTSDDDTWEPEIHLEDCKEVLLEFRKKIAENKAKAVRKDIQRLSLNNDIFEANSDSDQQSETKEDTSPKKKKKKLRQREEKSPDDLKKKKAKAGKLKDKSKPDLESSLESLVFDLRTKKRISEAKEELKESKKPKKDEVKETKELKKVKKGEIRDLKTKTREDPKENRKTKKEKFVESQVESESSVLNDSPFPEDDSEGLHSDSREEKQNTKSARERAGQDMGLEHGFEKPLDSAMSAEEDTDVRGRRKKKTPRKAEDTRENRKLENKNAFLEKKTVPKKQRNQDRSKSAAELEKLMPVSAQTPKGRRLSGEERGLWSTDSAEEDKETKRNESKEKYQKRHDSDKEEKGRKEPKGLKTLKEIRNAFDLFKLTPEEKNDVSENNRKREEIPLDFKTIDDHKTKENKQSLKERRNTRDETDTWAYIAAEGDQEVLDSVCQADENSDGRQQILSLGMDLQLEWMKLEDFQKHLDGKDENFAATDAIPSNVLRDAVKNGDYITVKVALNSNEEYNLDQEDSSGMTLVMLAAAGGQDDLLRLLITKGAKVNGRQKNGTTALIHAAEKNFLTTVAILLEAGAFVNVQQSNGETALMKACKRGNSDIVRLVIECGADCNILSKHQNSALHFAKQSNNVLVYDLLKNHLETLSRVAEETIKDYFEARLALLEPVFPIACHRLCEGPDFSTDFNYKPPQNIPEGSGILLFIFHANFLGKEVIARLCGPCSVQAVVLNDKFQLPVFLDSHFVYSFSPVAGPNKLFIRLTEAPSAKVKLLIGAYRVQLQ

In assay [14] the target is Thioredoxin reductase 1, cytoplasmic (Rattus norvegicus) (UniProt O89049). Description: qHTS Assay for Substrates of Mammalian Selenoprotein Thioredoxin Reductase 1 (TrxR1) (AID 488772).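 Further: series mostly up to about 57 µM; a drop in NADPH fluorescence below the no-compound background marks a TrxR1 substrate.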 The method, boiled down: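 In this dual-purpose format, potential substrates are identified from the first fluorescence read after selenite addition, not from the 8-minute delta. Rat enzyme is preincubated with NADPH and then with compound at ~22 deg C.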

A short description of assay [15]: Quantitative high throughput screen for delayed death inhibitors of the malarial parasite plastid, 96 hour incubation (AID 488745). Further: series mostly up to about 29 µM; nearly all actives have a fitted effect of over 70% in size. A digest of the protocol: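 Decreased firefly luciferase luminescence indicates inhibited growth of reporter-integrated P. falciparum after two generations (96 h, 37 C, 5% CO2). Infected erythrocytes at 0.1% parasitemia, 2% hematocrit, in Albumax-supplemented RPMI 1640.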

Assay [16] deals with Chromobox protein homolog 1 (Homo sapiens) (UniProt P83916). Description: qHTS Validation Assay for Inhibitors of HP1-beta Chromodomain Interactions with Methylated Histone Tails (AID 488953). Further: nearly all actives have a fitted effect of over 50% in size. Further: potency means the concentration at half of the fitted maximal effect. The method, boiled down:
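AlphaScreen proximity signal from streptavidin donor and nickel chelate acceptor beads (final 10 ug/mL) after 30 min dark incubation. Compounds had 30 min at room temperature with preformed complex of 50 nM HP1-beta and 50 nM b-H3(1-18)K9me3 in PBS pH 7.4 with 0.01% Tween-20.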

The target in assay [17] is ATP-dependent 6-phosphofructokinase (Trypanosoma brucei brucei) (UniProt O15648). In words: qHTS Validation Assay to Find Inhibitors of T. brucei phosphofructokinase (AID 485368). Further: potency means the concentration at half of the fitted maximal effect. The method, boiled down:
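PFK-generated ADP was measured after 45 min at room temperature using ADP-Glo. The reaction contained 0.5 mM F6P and 0.1 mM ATP.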

Assay [18] can be described thus: Quantitative high throughput screen for delayed death inhibitors of the malarial parasite plastid, 48 hour incubation (AID 488752). Further: nearly all actives have a fitted effect of over 65% in size. The method, boiled down:
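One-generation (48 h) growth assay: a decrease in luciferase signal from an integrated reporter in P. falciparum-infected red cells (0.1% parasitemia, 2% hematocrit) after compound exposure at 37 C indicates parasite inhibition.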

Where “and” joins values, the source holds several entries; their conditions need not be identical. Identical values can stand only once. Results filed as inconclusive are left out. Some structures have more than one record in an assay (separate samples or runs), and their calls can disagree. Calls of active or inactive are those of the source. Unless noted, the call rests on the fitted dose curve; in most records, active means well fitted curve in the direction sought with a large enough effect; inconclusive means small, poorly fitted or top-dose-only effect, or another doubt; inactive means no such curve, though single readings can be large; an effect the other way counts as inactive or inconclusive.

ATP-dependent 6-phosphofructokinase (Trypanosoma brucei brucei), sequence (O15648 whole entry, looked up): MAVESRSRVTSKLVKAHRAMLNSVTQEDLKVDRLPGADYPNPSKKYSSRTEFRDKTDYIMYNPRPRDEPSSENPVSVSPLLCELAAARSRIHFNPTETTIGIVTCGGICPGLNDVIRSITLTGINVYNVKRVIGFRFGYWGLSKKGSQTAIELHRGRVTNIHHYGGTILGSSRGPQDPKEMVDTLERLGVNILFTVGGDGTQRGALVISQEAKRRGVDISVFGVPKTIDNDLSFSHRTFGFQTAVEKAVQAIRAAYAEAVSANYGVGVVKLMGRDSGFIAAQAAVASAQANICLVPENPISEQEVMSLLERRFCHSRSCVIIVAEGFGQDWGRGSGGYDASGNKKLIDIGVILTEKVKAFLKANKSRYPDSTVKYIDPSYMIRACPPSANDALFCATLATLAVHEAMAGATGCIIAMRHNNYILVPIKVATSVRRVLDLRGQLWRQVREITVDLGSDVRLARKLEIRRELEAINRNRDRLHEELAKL
Ubiquitin carboxyl-terminal hydrolase 2 (Homo sapiens), sequence (O75604 whole entry, looked up): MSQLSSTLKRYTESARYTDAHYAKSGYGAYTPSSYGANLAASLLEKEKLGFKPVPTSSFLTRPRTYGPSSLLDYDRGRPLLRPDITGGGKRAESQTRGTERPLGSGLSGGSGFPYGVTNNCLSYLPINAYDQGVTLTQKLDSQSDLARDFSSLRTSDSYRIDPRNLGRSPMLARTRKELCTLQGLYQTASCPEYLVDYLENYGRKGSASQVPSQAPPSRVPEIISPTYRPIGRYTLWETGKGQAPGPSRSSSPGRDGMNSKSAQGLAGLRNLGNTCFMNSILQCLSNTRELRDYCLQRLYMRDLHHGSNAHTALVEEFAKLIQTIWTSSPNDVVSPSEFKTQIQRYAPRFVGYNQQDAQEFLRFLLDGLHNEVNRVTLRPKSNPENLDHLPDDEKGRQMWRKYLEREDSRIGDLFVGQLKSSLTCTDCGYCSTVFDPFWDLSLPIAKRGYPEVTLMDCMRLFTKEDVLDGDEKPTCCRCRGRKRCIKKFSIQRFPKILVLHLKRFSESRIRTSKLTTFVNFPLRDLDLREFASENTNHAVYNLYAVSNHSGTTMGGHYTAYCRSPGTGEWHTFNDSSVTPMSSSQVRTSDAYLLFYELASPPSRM
Tumor susceptibility gene 101 protein (Homo sapiens), sequence (Q99816 whole entry, looked up, the tested form may be a part): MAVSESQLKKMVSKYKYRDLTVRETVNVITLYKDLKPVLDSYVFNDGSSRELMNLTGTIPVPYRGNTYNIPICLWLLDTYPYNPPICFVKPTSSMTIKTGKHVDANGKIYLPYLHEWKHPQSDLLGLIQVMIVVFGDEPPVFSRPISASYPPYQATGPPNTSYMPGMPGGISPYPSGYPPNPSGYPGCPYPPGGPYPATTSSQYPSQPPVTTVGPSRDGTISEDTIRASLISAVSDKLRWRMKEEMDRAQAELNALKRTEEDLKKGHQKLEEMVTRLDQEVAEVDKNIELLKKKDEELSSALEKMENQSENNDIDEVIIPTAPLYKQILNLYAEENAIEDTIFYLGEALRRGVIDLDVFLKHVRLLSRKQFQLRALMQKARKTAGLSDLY
Chromobox protein homolog 1 (Homo sapiens), sequence (P83916 whole entry, looked up): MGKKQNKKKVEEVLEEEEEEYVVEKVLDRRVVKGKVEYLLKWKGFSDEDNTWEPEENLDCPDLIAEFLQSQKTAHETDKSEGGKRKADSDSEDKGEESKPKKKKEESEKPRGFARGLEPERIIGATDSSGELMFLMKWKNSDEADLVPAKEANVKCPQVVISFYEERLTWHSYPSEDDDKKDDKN

In the case of `NC(N)=NC(=O)c1nc(Cl)c(N2CCCCCC2)nc1N`, the molecule was called inactive in assay [1], in assay [8], in [9] and in assay [10]. Further, the Potency entry in assay [2], in [3], in assay [4], in assay [5], in assay [6] and in [7] was “inactive” throughout. Besides, the Potency result in [11] and in [12] was “inactive” throughout. In addition, in assay [13], the Potency is 44.7 µM (active) and inactive.

Consider `CCCn1c(=O)c2[nH]c(-c3ccc(OCC(=O)NCCN)cc3)nc2n(CCC)c1=O`, for which the molecule was classed as inactive in [1], in [8], in [9] and in assay [10]. Besides, the Potency result in assay [2], in assay [3], in assay [4], in assay [5], in assay [6] and in assay [7] was “inactive” in each case. Moreover, the Potency result in [14], in [11], in assay [12] and in assay [13] was “inactive” in each case.

Turning to `O=C(O)c1cc(=O)c2ccccc2[nH]1`, the result in [1], in [8], in assay [9] and in [10] was inactive. For the same molecule, the Potency entry in assay [2], in assay [3], in assay [4], in [5], in assay [6] and in assay [7] was “inactive” in each case. Moreover, the Potency entry in [15], in assay [14], in [11], in assay [12] and in assay [13] was “inactive” throughout. In [16], the Potency is 0.0474 µM (active).

`O=C(Nc1cccc(C(=O)Nc2ccc(S(=O)(=O)O)c3cc(S(=O)(=O)O)cc(S(=O)(=O)O)c23)c1)Nc1cccc(C(=O)Nc2ccc(S(=O)(=O)O)c3cc(S(=O)(=O)O)cc(S(=O)(=O)O)c23)c1`: the result in assay [1], in assay [8], in [9] and in assay [10] was inactive. Moreover, the Potency result in [2], in assay [3], in assay [4], in assay [5], in assay [15] and in assay [18] was “inactive” each time. The Potency result in [14] was “inactive”. The Potency is 8.26 µM (active) in assay [6]; 11.9 µM (active) in [7]; 37.9 nM (active) in assay [17]; 1.89 µM (active) in assay [12]; 31.6 µM (active) and 9.47 µM (active) in assay [13]; 20 µM (active) in assay [16].

On to `N[C@@H](CC(=O)O)C(=O)O`, for which the molecule was classed as inactive in assay [1], in assay [8], in assay [9] and in assay [10]. Besides, the Potency result in assay [2], in [3], in assay [4], in assay [5], in assay [6] and in assay [7] was “inactive” each time. Also, the Potency entry in assay [17], in assay [15], in assay [18], in assay [14], in assay [11] and in [12] was “inactive” in each case. For the same molecule, the Potency result in [13] and in [16] was “inactive” each time.

Turning to `N=C(N)SCCc1ccc(CCSC(=N)N)cc1`, the molecule was classed as inactive in assay [1], in [8], in assay [9] and in assay [10]. The Potency result in [2], in assay [3], in [4], in [5], in [6] and in assay [7] was “inactive” each time. The Potency result in assay [17], in assay [15], in assay [18], in [14], in assay [12] and in assay [13] was “inactive” throughout. The Potency result in assay [16] was “inactive”.

For `O=C(O)CNC(=O)C(CS)Cc1ccccc1` (configuration not stated), the molecule was called inactive in assay [1], in assay [8], in [9] and in assay [10]. In addition, the Potency entry in [2], in [3], in assay [4], in assay [5], in assay [6] and in [7] was “inactive” each time. Further, the Potency result in assay [17], in assay [15], in [18], in [14], in assay [11] and in [12] was “inactive” each time. The Potency entry in [16] was “inactive”.
